Assay results taken from the supplement of paper PMC11732987, “Enantioselective OTUD7B fragment discovery through chemoproteomics screening and high-throughput optimisation” (Communications Chemistry, 2025).

Experiments:
Test in all cases: log2 ratio of Biotin-Ahx-Ub-VS probe labelling (fragment/DMSO); higher = less target engagement (more negative = stronger competition), active = hit call of the paper (q ≤ 0.05, log2 ratio ≤ -1)
Conditions in all cases: compound concentration: 200 uM; treatment time: 3 h
USP42 = biological target: T1, USP42 (UniProt Q9H9J4)
T1 sequence (whole entry): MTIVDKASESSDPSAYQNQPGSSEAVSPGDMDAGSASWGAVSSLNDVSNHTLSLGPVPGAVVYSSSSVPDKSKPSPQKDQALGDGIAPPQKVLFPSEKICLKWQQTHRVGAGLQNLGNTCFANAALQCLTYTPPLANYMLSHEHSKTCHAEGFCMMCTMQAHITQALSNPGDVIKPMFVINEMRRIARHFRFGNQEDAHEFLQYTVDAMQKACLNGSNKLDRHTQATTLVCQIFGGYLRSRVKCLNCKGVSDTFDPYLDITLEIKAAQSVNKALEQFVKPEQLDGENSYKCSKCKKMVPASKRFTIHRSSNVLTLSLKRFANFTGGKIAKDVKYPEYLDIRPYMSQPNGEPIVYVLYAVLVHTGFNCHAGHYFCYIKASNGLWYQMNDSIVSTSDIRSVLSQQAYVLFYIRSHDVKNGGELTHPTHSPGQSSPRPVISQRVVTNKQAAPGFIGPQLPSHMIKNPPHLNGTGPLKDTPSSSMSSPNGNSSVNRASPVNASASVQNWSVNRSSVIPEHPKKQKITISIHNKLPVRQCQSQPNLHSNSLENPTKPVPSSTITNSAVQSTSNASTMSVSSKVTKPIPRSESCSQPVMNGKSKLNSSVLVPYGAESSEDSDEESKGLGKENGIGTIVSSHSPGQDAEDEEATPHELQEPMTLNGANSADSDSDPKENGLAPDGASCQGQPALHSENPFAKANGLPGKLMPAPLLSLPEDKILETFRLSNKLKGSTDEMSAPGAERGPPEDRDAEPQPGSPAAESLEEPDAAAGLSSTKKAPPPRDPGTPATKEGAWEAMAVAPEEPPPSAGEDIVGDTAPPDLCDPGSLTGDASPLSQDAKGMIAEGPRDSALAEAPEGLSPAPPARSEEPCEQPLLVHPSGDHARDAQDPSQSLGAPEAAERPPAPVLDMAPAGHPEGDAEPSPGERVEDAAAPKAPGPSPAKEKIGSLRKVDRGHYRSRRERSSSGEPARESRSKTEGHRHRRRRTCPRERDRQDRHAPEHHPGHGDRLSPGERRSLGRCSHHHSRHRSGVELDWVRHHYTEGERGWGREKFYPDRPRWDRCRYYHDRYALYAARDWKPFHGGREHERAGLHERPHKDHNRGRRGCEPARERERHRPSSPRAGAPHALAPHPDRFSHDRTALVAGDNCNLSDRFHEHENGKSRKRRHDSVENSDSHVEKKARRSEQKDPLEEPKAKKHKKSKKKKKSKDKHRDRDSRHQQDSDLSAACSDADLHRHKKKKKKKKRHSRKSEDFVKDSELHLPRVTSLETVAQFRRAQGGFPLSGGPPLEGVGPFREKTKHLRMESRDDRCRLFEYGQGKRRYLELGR
Procedure, shortened: (§1)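 Labelled DUBs from HEK293T lysate were NeutrAvidin-enriched, digested with LysC and trypsin, and run by diaPASEF LC-MS/MS. Before that, each 495 µg sample in Tris/CHAPS/IGEPAL buffer with protease inhibitors was treated in triplicate with fragment at 200 µM or vehicle for 3 h, then with Biotin-Ahx-Ub-VS at 0.5 µM final for 1 h. Values are average log2 ratios of fragment over vehicle by unpaired t-test, based on global-median-normalised Spectronaut label-free quantities from proteins with ≥2 unique peptides.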

USP46 = USP46 (UniProt P62068)
Procedure, shortened: as §1

USP47 = biological target: T2, USP47 (UniProt Q96K76)
T2 sequence (whole entry): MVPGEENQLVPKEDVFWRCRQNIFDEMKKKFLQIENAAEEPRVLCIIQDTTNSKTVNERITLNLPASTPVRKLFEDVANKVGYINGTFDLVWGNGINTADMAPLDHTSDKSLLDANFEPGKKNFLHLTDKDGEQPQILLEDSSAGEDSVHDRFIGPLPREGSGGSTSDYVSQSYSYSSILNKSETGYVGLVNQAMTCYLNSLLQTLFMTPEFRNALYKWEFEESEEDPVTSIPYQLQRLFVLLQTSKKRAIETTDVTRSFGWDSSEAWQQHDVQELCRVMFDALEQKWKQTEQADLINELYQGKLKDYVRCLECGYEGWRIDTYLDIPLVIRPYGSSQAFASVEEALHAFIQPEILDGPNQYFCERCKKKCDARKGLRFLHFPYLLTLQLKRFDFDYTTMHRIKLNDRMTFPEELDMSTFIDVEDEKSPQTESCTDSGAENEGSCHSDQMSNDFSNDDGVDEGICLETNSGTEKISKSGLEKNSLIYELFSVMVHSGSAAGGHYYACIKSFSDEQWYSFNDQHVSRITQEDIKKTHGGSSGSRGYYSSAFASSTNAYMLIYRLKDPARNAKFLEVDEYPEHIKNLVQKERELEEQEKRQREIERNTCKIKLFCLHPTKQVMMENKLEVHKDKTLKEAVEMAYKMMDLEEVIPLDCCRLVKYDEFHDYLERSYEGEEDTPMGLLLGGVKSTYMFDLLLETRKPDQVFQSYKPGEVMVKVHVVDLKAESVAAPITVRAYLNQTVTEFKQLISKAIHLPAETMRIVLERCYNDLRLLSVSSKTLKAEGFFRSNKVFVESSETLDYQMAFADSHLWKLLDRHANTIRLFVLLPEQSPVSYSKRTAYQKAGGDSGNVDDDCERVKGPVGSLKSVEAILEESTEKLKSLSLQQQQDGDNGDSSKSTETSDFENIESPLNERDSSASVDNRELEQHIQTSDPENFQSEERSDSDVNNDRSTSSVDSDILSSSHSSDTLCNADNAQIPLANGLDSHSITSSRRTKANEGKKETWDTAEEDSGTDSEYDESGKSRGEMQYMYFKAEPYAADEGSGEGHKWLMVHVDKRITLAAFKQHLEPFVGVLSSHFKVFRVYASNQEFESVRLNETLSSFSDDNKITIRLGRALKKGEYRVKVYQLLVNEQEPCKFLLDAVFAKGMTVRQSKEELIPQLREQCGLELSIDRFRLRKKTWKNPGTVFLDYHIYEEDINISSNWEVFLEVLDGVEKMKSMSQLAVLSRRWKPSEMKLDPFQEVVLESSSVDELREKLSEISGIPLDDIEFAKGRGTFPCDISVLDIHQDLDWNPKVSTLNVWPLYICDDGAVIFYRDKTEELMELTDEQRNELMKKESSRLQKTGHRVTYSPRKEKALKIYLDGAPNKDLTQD
Procedure, shortened: as §1

USP48 = biological target: T3, USP48 (UniProt Q86UV5)
T3 sequence (whole entry): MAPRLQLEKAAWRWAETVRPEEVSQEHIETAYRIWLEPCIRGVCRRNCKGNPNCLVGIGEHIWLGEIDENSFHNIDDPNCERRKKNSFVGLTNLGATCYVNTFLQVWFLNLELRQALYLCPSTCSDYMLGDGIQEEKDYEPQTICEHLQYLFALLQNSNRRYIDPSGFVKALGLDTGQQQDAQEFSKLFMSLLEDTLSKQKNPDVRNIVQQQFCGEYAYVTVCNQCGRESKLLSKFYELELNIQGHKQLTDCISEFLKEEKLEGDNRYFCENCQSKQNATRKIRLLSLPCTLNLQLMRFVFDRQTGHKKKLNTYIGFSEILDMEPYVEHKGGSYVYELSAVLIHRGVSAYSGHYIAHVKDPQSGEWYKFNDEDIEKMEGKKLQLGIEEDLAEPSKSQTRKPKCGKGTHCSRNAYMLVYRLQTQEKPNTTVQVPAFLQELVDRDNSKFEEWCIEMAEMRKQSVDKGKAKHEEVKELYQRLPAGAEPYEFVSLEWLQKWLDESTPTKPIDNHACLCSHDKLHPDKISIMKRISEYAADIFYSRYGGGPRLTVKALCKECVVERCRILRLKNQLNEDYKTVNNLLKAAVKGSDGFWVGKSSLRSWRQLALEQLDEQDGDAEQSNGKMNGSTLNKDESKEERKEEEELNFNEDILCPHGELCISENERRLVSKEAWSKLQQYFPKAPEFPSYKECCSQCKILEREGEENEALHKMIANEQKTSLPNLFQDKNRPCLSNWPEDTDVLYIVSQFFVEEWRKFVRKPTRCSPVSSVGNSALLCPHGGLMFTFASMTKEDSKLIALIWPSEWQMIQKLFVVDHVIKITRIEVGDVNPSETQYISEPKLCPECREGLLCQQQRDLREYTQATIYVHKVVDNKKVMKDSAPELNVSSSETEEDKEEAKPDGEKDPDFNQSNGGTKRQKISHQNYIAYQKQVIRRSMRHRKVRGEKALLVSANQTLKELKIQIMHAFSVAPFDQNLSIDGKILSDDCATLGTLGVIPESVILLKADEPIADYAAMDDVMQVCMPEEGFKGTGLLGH
Procedure, shortened: as §1

USP5 = biological target: T4, USP5 (UniProt P45974)
T4 sequence (whole entry): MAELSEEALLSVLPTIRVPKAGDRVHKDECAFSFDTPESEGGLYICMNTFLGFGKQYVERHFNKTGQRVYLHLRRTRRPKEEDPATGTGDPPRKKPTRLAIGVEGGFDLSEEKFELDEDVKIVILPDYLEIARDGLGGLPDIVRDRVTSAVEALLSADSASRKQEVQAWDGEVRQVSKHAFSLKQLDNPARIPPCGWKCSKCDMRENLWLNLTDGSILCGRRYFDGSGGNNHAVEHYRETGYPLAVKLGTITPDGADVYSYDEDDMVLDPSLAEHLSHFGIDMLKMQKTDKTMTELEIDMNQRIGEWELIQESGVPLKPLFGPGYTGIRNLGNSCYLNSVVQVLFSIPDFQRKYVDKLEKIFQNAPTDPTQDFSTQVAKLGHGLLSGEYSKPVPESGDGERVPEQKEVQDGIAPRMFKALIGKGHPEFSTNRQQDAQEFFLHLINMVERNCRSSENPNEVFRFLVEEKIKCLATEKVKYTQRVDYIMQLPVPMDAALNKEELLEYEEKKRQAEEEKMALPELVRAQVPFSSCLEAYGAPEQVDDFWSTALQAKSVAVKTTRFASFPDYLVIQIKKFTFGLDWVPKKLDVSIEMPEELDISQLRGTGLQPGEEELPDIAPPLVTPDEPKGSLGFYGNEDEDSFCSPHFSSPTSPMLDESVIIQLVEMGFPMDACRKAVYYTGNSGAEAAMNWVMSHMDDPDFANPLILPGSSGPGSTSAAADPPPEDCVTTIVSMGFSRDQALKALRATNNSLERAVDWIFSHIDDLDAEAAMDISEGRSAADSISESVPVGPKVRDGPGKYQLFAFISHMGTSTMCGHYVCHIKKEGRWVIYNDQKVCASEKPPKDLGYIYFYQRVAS
Procedure, shortened: as §1

USP54 = USP54 (UniProt Q70EL1)
Procedure, shortened: as §1

USP7 = USP7 (UniProt Q93009)
Procedure, shortened: as §1

USP8 = biological target: T5, USP8 (UniProt P40818)
T5 sequence (whole entry): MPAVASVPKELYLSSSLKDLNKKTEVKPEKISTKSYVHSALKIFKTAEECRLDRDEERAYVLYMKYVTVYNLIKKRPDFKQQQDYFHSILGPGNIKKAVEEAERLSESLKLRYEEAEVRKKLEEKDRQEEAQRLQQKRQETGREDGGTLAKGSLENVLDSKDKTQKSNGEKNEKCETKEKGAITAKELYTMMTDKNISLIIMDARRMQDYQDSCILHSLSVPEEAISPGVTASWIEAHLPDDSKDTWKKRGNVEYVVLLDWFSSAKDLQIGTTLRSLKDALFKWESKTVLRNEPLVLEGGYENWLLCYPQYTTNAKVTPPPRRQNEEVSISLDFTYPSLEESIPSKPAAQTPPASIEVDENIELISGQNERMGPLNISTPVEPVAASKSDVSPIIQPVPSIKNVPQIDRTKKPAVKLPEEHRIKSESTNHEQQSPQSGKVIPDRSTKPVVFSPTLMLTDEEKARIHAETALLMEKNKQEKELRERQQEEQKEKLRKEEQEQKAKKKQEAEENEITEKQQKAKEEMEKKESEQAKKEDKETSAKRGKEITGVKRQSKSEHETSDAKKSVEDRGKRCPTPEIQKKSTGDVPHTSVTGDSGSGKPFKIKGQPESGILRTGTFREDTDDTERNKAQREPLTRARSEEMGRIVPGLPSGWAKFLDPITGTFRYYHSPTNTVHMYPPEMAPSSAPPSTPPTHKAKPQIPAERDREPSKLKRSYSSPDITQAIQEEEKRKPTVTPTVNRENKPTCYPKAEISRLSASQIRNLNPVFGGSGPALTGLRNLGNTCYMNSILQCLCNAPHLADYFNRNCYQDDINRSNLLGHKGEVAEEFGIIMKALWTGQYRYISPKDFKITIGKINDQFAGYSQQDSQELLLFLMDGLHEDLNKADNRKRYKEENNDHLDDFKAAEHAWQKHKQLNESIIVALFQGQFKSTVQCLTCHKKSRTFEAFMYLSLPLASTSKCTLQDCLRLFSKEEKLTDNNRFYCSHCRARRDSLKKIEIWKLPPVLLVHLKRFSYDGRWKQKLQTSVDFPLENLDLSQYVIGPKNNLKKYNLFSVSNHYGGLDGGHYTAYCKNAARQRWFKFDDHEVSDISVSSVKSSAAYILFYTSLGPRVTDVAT
Procedure, shortened: as §1

Measured: log2 ratio of Biotin-Ahx-Ub-VS probe labelling

Sequence of USP46 (P62068 whole entry): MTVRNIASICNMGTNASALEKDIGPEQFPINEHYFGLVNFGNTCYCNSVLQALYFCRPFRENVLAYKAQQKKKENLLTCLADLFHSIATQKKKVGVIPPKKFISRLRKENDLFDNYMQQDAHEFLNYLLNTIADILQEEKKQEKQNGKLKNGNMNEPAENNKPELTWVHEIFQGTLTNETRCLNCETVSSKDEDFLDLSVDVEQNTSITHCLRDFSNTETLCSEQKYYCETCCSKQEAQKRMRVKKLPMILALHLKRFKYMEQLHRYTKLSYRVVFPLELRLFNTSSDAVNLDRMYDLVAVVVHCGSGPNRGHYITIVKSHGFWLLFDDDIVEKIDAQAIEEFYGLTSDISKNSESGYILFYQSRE
Sequence of USP7 (Q93009 whole entry, looked up): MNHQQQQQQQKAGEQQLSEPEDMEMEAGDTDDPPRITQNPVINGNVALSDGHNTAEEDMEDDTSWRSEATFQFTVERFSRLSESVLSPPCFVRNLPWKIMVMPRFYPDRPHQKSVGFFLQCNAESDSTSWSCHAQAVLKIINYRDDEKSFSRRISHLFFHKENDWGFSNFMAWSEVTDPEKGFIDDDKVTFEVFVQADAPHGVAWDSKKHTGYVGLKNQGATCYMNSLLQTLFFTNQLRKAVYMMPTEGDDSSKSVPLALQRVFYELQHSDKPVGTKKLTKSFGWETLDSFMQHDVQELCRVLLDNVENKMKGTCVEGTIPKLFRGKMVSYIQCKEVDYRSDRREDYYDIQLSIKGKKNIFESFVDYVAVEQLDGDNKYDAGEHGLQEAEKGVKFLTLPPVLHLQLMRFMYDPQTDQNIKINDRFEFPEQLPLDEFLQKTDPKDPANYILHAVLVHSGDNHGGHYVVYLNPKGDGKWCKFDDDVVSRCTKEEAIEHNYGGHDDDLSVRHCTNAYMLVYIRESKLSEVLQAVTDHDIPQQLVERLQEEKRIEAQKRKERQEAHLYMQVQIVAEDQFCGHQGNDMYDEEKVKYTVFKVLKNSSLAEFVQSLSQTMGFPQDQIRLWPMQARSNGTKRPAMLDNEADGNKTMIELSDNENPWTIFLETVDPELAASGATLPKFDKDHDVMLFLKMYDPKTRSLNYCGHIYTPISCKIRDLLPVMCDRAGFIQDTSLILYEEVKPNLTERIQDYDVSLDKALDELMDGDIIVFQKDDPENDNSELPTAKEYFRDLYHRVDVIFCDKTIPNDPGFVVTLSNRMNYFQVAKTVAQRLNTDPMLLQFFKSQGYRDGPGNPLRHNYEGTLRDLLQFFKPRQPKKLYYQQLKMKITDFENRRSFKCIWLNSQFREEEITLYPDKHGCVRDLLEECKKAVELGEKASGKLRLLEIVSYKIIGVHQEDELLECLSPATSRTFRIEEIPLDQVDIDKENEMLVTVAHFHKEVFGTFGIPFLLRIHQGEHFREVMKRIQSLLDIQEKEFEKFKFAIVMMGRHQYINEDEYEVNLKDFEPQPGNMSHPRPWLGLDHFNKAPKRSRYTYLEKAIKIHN
Sequence of USP54 (Q70EL1 whole entry): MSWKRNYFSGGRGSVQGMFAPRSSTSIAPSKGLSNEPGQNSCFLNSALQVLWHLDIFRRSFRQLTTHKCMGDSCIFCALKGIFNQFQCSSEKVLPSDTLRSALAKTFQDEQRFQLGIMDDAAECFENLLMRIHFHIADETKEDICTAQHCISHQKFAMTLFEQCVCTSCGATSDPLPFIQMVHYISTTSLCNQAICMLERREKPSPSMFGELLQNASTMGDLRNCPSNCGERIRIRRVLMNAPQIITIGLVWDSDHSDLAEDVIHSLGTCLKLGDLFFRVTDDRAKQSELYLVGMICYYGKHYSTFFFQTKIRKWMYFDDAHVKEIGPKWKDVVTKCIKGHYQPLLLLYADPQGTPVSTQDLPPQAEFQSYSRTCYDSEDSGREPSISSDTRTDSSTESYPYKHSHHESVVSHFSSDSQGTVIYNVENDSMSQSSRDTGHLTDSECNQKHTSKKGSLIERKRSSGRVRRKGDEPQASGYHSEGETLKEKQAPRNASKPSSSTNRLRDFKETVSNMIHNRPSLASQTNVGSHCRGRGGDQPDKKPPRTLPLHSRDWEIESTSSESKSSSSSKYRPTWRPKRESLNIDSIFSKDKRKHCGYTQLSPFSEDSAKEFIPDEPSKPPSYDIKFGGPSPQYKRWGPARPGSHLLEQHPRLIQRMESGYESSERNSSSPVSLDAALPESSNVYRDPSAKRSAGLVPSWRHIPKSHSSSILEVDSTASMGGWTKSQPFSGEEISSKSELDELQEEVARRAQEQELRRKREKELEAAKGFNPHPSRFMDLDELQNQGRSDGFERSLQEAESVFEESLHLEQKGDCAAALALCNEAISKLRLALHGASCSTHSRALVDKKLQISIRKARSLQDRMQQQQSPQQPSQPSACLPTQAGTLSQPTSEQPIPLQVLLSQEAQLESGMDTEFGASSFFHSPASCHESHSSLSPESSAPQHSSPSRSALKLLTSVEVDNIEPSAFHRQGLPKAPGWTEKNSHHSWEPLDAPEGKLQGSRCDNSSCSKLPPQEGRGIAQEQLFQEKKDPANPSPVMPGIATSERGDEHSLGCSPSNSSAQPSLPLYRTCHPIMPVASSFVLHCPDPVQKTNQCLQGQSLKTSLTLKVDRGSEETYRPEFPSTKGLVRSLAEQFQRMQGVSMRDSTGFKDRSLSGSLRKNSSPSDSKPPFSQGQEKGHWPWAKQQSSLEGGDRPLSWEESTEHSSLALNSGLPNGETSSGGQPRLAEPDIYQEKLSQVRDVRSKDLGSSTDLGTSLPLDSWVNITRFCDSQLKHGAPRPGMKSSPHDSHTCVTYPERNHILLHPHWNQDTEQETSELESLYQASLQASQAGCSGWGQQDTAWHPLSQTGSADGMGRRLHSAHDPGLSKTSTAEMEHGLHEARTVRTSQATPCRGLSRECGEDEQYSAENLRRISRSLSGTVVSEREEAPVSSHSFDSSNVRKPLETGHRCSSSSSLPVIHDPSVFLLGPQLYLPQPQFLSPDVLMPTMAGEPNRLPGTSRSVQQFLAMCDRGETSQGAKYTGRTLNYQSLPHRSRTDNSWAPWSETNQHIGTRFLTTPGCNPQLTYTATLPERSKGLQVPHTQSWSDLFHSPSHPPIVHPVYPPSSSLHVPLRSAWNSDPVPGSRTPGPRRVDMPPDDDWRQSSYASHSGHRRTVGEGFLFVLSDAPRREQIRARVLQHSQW

Cc1cccnc1NC(=O)C1CCN(C(=O)CCl)CC1.Cl
inactive: USP42 -0.427 | USP46 -0.0664 | USP47 -0.337 | USP48 -0.172 | USP5 -0.0361 | USP54 0.628 | USP7 -0.121 | USP8 -0.221
